Reference: the OligoGym collection

Target: MYL4
Test: pooled miR-30 sensor sort-seq; sequence = guide strand
Conditions: shRNA

First: TCTTGACATTCATCTCTTCAGG
Second: TGAACTCTTCAATCTGGTCGGC
The sensor-assay potency score (higher = more potent) of the first is lower: -0.927 for the first, 0.0317 for the second.

In the case of TAGGTGATCTTCATCTCTCCAG, the sensor-assay potency score (higher = more potent) is reported as -0.392.

Target: MYNN
Test: as above
Conditions: shRNA

First: TTTGAGATAGTCAGCAGCCTGA
Second: TTTTTCTTCACCATGATGCATG
The sensor-assay potency score (higher = more potent) of the first is higher: -0.243 for the first, -0.931 for the second.

First: TTGAGATTGCTAGAAGTCGCAA
Second: TTATTTGTGCAACTTGTTCTAC
The sensor-assay potency score (higher = more potent) of the first is lower: -0.134 for the first, 0.0284 for the second.

Going from TTTGAGATGACTTTTTCGCTAA to TTTCTGAAATCCATCAGCCTTC, the sensor-assay potency score (higher = more potent) falls from -0.185 to -0.541.

Compared with TTGACCTCAACAATGTATCTGA, TGCTTCTGTAGATCGCACCAAA is lower in sensor-assay potency score (higher = more potent): 0.54 for the first, -1.32 for the second.

First: TAAATTTTTAATATCTGTGTAA
Second: TCGATTATTATAATCTCGCAGA
The sensor-assay potency score (higher = more potent) of the first is higher: -0.492 for the first, -0.633 for the second.

Compared with TAACAGTGTGCACAATATCTTG, TTATGTATTCTCATGTGCCTTC is higher in sensor-assay potency score (higher = more potent): -1.2 for the first, 0.676 for the second.

Target: MYO1A
Test: as above
Conditions: shRNA

Going from TTGAGCTGCTTCACTAATCGGG to TTGATTCGATTCACTATCCAGT, the sensor-assay potency score (higher = more potent) falls from 0.105 to -0.284.

Compared with TAAATCTTCTGTATGAGTGTGG, TTTTTGTAGCGTAGCTTGCTGT is lower in sensor-assay potency score (higher = more potent): 0.504 for the first, -0.784 for the second.

First: TTCTCCTTGAACCTCACTGAGA
Second: TAGCACTTGTCGAATCTCCTCC
The sensor-assay potency score (higher = more potent) of the first is lower: -1.61 for the first, 0.419 for the second.

Going from TTGTCTAAGACGTTTGTGGATG to TAGTCCACCTTTGTCCACGGTA, the sensor-assay potency score (higher = more potent) rises from -0.839 to -0.661.

First: TAAGACATCACCAGCTTGCTGG
Second: TTGTCGAATCTCCTCCTCCGAG
The sensor-assay potency score (higher = more potent) of the first is higher: -0.216 for the first, -0.993 for the second.

With TTCCTCTTGCTCTTCTTTCAGG the sensor-assay potency score (higher = more potent) was -0.825.

Target: MYO1D
Test: as above
Conditions: shRNA

First: TATAGTTGTAGGATGAAAGGGA
Second: TTAGTTTCTTGACAGCCTCTTT
The sensor-assay potency score (higher = more potent) of the first is higher: 0.615 for the first, -0.583 for the second.

First: TTGTTCTGAACCTCCTTGGAGT
Second: TTGAGCACAGGATTTGAACTGT
The sensor-assay potency score (higher = more potent) of the first is lower: -0.407 for the first, 0.338 for the second.

First: TAGTAGAGAGCAATTCTGCTAT
Second: TAGATGTTCAACAACTTGTAAG
The sensor-assay potency score (higher = more potent) of the first is higher: 0.00249 for the first, -1.57 for the second.

Compared with TTCAAGAAACATTTCATCGGTG, TTTCTCAACCATATCTGTCTTA is lower in sensor-assay potency score (higher = more potent): 0.501 for the first, 0.187 for the second.

Compared with TTAAGTAAGATGATCCTTGGAG, TTCAAAACTGTTGTTGTCGAAG is lower in sensor-assay potency score (higher = more potent): 0.286 for the first, -0.485 for the second.

With TTGTTCTTGCTTCAGAACCAGC the sensor-assay potency score (higher = more potent) was -1.43.

Target: MYO1F
Test: as above
Conditions: shRNA

Going from TTCTTGACAAAGACCTTGGTGC to TTGTTGTTGCGCACAGTCTTGG, the sensor-assay potency score (higher = more potent) falls from 0.169 to -0.625.

For TTGAGCACTGCCAAGTCGCCGA, the sensor-assay potency score (higher = more potent) was -0.541.
